# Assay results: PubChem BioAssay
# Activity calls are given as the source filed them.
# Legend:
# [1] = E. coli DRC41 culture turbidity changes, primary screen, E. coli filamentation inducer project, strain DRC41, OD650, 48 h (AID 1152);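 also: E. coli MC1000 strain DRC41 lacking acrAB efflux pump and sulA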; settings: E. coli DRC41 (acrAB sulA), higher = more signal, called active from +8 up or from −8 down
# [2] = small-molecule binders of probe aLefty1, primary screen, biochemical, small-molecule microarray, 635/667 nm fluorescence (AID 1153); settings: higher = more signal;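 also: score merges spot fluorescence with signal-to-noise ratio from the scanned slide images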
# [3] = PSAC antagonists in infected red cells, primary screen, cell-based, P. falciparum Indochina, OD700, 1 h (AID 1154); settings: P. falciparum Indochina infected RBC osmotic lysis, higher = more signal, called active from +8 up or from −8 down
# [4] = PSAC antagonists in infected red cells, primary screen, cell-based, P. falciparum Indochina, OD700, 2 h (AID 1155);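 also: lysis reports solute entry through the parasite surface anion channel PSAC; channel blockers reduce lysis of infected cells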; settings: P. falciparum Indochina infected erythrocytes, osmotic lysis OD700; higher = more signal, called active from +8 up or from −8 down
# [5] = osmotic lysis modulators in infected erythrocytes, primary screen, PSAC antagonist project, cell-based, P. falciparum Indochina, OD700, 3 h (AID 1156); settings: higher = more signal, called active from +8 up or from −8 down
# [6] = PSAC antagonists in infected red cells, primary screen, cell-based, P. falciparum Indochina, OD700, 18 h (AID 1157); settings: P. falciparum Indochina infected erythrocytes, osmotic lysis OD700, 18 h; higher = more signal, called active from +8 up or from −8 down
# [7] = modulators of S6 phosphorylation in cells, primary screen, cell-based, A549, cytoblot, luminescence, serum-stimulated (AID 1158); settings: A549 phospho-S6 cytoblot, 5 h, higher = more signal;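 also: serum-stimulated A549 lung adenocarcinoma cells; signal is phosphorylated S6 detected by cytoblot immunostaining with HRP secondary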
# [8] = biological target: NADPH oxidase 2 (Homo sapiens) (UniProt P04839); experiment: NOX2-dependent H2O2 signal modulators, primary screen, NOX inhibitor project, cell-based, HEK293-NOX2, PMA-stimulated, Amplex Red fluorescence (AID 1159); settings: 45 min, higher = more signal, called active from +8 up or from −8 down; also: test concentration not given here
# [9] = biological target: NADPH oxidase 4 (Homo sapiens) (UniProt Q9NPH5); experiment: NOX4-dependent H2O2 signal modulators, primary screen, NOX inhibitor project, cell-based, HEK293-NOX4, tetracycline-induced, Amplex Red fluorescence (AID 1160); settings: 45 min, higher = more signal, called active from +8 up or from −8 down
# [10] = biological target: NADPH oxidase 5 (Homo sapiens) (UniProt Q96PH1); experiment: NOX5-dependent H2O2 signal modulators, primary screen, NOX inhibitor project, cell-based, HEK293-NOX5, Amplex Red fluorescence (AID 1161); settings: HEK293-NOX5, ionomycin, 45 min, higher = more signal
# [11] = A549 cell viability effects, profiling panel, calcein-AM fluorescence, 48 h, basal (AID 1162); settings: higher = more signal; also: test concentration not given here
# [12] = adipocyte viability effects, profiling panel, cell-based, 3T3-L1 adipocytes, calcein-AM fluorescence, 48 h, basal (AID 1163); settings: 3T3-L1 adipocytes viability, higher = more signal; also: test concentration not given here
# [13] = HepG2 cell viability effects, profiling panel, calcein-AM fluorescence, 48 h, basal (AID 1164); settings: higher = more signal; also: test concentration not given here
# [14] = MM1S cell viability effects, profiling panel, calcein-AM fluorescence, 48 h, basal (AID 1165); settings: higher = more signal;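 also: viability of MM1S multiple myeloma cells under basal unstimulated conditions; test concentration not given here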
# [15] = basal RPMI8226 viability, no added stimulus, profiling panel, cell-based, calcein-AM fluorescence, 48 h, PK04 Diversity Set (AID 1166); settings: RPMI8226 myeloma viability, higher = more signal;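 also: cells grown under basal conditions without added stimulus; test concentration not given here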
# [16] = basal HepG2 mitochondrial membrane potential changes, profiling panel, cell-based, JC-1 fluorescence, 24 h, 100 nL compound (AID 1167); settings: higher = more signal; also: test concentration not given here
# [17] = basal 3T3-L1 adipocyte mitochondrial potential changes, profiling panel, cell-based, JC-1 fluorescence, 3T3-L1 adipocytes, 24 h, 100 nL compound (AID 1168); settings: JC-1 mitochondrial fluorescence, higher = more signal, called active from +8 up or from −8 down; also: test concentration not given here
# [18] = basal RPMI8226 mitochondrial membrane potential changes, profiling panel, cell-based, JC-1 fluorescence, 24 h, 100 nL compound (AID 1169); settings: RPMI8226 myeloma, JC-1 mitochondrial potential fluorescence, higher = more signal; also: test concentration not given here
# [19] = basal MM1S mitochondrial membrane potential changes, profiling panel, cell-based, JC-1 fluorescence, 24 h, 100 nL compound (AID 1170); settings: higher = more signal; also: test concentration not given here
# [20] = A549 lung cancer cell viability effects, profiling panel, resazurin fluorescence, 24 h, PK04 Diversity Set (AID 1171); settings: higher = more signal, called active from +8 up or from −8 down; also: test concentration not given here
# Sequence of NADPH oxidase 2 (Homo sapiens) (P04839 whole entry, looked up): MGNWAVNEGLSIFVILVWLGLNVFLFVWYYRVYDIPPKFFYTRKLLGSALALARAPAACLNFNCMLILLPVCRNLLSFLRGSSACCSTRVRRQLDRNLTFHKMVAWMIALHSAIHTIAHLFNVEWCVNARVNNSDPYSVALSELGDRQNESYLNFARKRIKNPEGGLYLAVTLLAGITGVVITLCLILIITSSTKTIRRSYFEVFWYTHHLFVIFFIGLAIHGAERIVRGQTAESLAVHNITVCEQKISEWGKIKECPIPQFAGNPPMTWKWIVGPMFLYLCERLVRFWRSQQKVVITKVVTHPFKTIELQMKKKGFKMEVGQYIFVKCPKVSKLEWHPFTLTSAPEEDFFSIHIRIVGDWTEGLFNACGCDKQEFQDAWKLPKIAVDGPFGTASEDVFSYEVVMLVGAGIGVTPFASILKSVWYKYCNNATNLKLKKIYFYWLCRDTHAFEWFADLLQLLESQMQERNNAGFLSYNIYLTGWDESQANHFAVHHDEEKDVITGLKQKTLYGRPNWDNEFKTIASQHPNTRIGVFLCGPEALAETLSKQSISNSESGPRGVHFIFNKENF
# Sequence of NADPH oxidase 5 (Homo sapiens) (Q96PH1 whole entry, looked up): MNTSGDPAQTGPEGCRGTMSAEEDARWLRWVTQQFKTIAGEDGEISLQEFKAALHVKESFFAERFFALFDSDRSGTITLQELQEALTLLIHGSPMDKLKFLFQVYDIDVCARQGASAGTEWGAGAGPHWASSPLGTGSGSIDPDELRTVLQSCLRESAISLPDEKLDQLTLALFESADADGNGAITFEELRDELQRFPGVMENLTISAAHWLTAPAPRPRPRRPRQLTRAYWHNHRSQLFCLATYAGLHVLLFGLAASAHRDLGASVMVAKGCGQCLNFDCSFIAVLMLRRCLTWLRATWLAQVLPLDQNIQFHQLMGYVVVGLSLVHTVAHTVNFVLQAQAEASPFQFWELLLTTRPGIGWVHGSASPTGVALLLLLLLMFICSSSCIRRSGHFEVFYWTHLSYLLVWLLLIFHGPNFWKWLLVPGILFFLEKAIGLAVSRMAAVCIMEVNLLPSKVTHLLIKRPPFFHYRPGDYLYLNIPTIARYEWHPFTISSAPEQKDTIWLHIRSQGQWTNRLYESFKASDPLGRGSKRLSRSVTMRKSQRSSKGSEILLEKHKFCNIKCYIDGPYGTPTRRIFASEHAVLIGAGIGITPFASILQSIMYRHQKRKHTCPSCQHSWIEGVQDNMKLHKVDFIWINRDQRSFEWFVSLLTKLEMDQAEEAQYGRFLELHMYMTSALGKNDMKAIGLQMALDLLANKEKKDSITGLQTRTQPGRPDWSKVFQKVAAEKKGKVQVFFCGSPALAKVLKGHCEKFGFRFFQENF
# Sequence of NADPH oxidase 4 (Homo sapiens) (Q9NPH5 whole entry, looked up): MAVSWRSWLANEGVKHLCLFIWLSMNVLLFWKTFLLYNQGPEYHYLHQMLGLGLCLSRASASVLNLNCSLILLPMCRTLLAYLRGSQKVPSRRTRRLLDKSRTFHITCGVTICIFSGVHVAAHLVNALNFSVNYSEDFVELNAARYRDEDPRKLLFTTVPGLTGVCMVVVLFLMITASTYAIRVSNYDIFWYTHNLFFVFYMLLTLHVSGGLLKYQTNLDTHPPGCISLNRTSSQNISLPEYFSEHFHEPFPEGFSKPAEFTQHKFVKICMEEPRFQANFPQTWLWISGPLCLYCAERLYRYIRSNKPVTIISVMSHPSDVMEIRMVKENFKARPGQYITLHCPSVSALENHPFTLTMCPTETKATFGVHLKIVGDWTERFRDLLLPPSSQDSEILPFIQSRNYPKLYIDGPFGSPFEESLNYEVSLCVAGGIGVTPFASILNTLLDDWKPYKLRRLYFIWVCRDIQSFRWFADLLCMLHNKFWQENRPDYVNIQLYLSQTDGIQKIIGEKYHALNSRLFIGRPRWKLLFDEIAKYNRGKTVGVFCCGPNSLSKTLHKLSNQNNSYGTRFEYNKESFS
SMILES,z-score [1],composite z-score [2],z-score [3],z-score [4],z-score [5],z-score [6],z-score [7],z-score [8],z-score [9],z-score [10],z-score [11],z-score [12],z-score [13],z-score [14],z-score [15],z-score [16],z-score [17],z-score [18],z-score [19],z-score [20]
CCC[C@@H]1C=C(C(=O)OCC)[C@H](c2ccccc2)N1S(=O)(=O)c1ccc(C)cc1,-0.843 (inactive),0.316,-0.0086 (inactive),0.979 (inactive),-0.628 (inactive),0.0962 (inactive),-0.788,-0.671 (inactive),-0.646 (inactive),-0.135,-1.78,-0.937,-2.37,-1.19,-2.96,3.86,0.437 (inactive),-0.756,-0.65,1.8 (inactive)
O=C1O[C@H](c2ccccc2)[C@H](c2ccccc2)N2[C@H]1[C@@H](C(=O)NC[C@H](O)c1ccccc1)[C@]1(C(=O)Nc3ccc(C#CCCO)cc31)[C@H]2c1ccccc1OCCO,0.631 (inactive),0.0752,2.45 (inactive),0.612 (inactive),0.478 (inactive),0.786 (inactive),0.288,2.14 (inactive),1.35 (inactive),1.6,-0.661,1.43,-1.12,-0.751,-1.41,-0.864,2.89 (inactive),-0.72,-0.341,1.86 (inactive)
CCOC(=O)C1=C[C@@H](C(C)(C)C)N(S(=O)(=O)c2ccc(C)cc2)[C@H]1c1ccccc1Cl,-1.29 (inactive),0.208,-0.747 (inactive),0.627 (inactive),-0.775 (inactive),0.193 (inactive),-0.535,-1.54 (inactive),-0.44 (inactive),0.1,-0.917,-1.16,-1.81,-0.991,-1.2,3.95,0.147 (inactive),-0.822,-0.863,0.772 (inactive)
C=CC[C@]1(C(=O)N(C)C)COC(c2ccc(OCCCO)cc2)=N1,-2.4 (inactive),0.0087,8.04 (active),0.627 (inactive),2.32 (inactive),0.0256 (inactive),0.116,-0.898 (inactive),-0.581 (inactive),-2.06,0.345,0.911,-0.8,-0.424,0.304,-1.26,-0.133 (inactive),-0.676,1.23,-0.497 (inactive)
COCCOC(=O)N1C(=O)[C@@]2(c3cc(C#CC4=CCCCC4)ccc31)[C@H](C(=O)N1CCc3cc(OC)c(OC)cc3C1)[C@H]1C(=O)O[C@H](c3ccccc3)[C@H](c3ccccc3)N1[C@@H]2c1ccc(O)cc1,0.448 (inactive),0.679,0.996 (inactive),0.755 (inactive),0.067 (inactive),0.827 (inactive),0.228,1.58 (inactive),-0.0332 (inactive),1.18,0.59,0.479,0.334,-1.16,-0.583,-0.427,0.508 (inactive),-0.388,0.403,0.481 (inactive)
C[C@]1(C(=O)NCC(F)(F)F)c2ccccc2C(=O)N(Cc2ccc(OC(F)(F)F)cc2)[C@H]1c1ccc(CO)cc1,-0.831 (inactive),-0.284,2.58 (inactive),0.295 (inactive),3.67 (inactive),0.451 (inactive),-0.32,1.45 (inactive),-0.0975 (inactive),-1.45,0.377,0.194,0.334,0.0863,-1.37,0.756,-0.235 (inactive),1.04,0.157,0.0382 (inactive)
COc1ccc([Si](C)(C)[C@@H]2[C@@H](CCO)O[C@]3(C(=O)N(Cc4ccccc4)c4ccc(N5C(=O)c6ccccc6Oc6ccccc65)cc43)[C@H]2C)cc1,1.02 (inactive),0.0962,2.11 (inactive),1.37 (inactive),0.0898 (inactive),0.718 (inactive),0.656,0.212 (inactive),1.64 (inactive),2.23,-1.47,-0.0095,-1.96,-1.77,-2.66,-0.871,-0.735 (inactive),-0.848,-1.36,-1.07 (inactive)
CCCC[C@H]1OB(O)C[C@H]2C1=C(C)C[C@H]1C(=O)C=CC(=O)[C@H]12,-0.202 (inactive),-0.06,1.7 (inactive),0.183 (inactive),0.816 (inactive),0.182 (inactive),-0.0244,-1.12 (inactive),-1.25 (inactive),-1.18,-0.252,-1.14,-0.799,-3.35,-3.16,-3.39,-1.24 (inactive),-0.937,-2.13,-0.443 (inactive)
C=CCC(OC(C)=O)[C@@H]1[C@@H](N(Cc2ccc(-c3cccc(C(F)(F)F)c3)o2)C(=O)Cc2ccc(F)cc2)c2cc(OCCCO)ccc2N1C(=O)c1ccc2ccccc2n1 (stereo not given in full),-0.994 (inactive),-0.024,1.53 (inactive),-0.0905 (inactive),-0.592 (inactive),0.0644 (inactive),-0.47,0.249 (inactive),0.919 (inactive),1.13,0.0993,0.639,0.722,-0.911,-0.733,2.09,0.484 (inactive),-0.134,0.143,0.14 (inactive)
CC(C)(C)N1CC=CC23O[C@@H]4/C=C\CCCOC(=O)C4[C@H]2C(=O)N(CCCCCCO)[C@@H]3C1=O (stereo not given in full),1.88 (inactive),0.0903,1.64 (inactive),-0.353 (inactive),0.703 (inactive),-0.331 (inactive),1.97,0.834 (inactive),-0.0239 (inactive),2.04,0.0079,0.164,0.797,1.83,-0.0296,1.17,1.04 (inactive),0.116,-0.892,0.204 (inactive)
N#Cc1ccc(C(O)C2C=CC3C(=O)N(c4ccccc4)C(=O)C3N2Nc2ccc([N+](=O)[O-])cc2)cc1 (stereo not given),-0.955 (inactive),0.391,25.8 (active),12.8 (active),2.25 (inactive),1.56 (inactive),-0.283,-0.562 (inactive),-2.25 (inactive),-1.83,-0.211,-1.46,0.436,-0.0671,-0.333,-2.66,-1.78 (inactive),0.5,-1.43,-0.233 (inactive)
COc1ccc(C#Cc2ccc3c(c2)[C@]2(C(=O)N3)[C@H](c3ccc(OCCO)cc3)N3[C@H](c4ccccc4)[C@H](c4ccccc4)OC(=O)[C@H]3[C@@H]2C(=O)O)cc1,2.24 (inactive),1.4,-1.39 (inactive),-2.59 (inactive),-6.7 (inactive),-2.58 (inactive),1.6,-0.922 (inactive),-1.55 (inactive),-2.5,0.325,1.33,0.712,-3.1,-4.59,-4,-4.96 (inactive),-1.19,-1.99,0.721 (inactive)
COC(=O)[C@@]1(Cc2ccc(F)cc2)[C@H]2c3cc(C(=O)N(C)C)n(CCN4CCOCC4)c3C[C@H]2CN1C(=O)c1ccccc1,-1.43 (inactive),0.865,-0.64 (inactive),-0.738 (inactive),0.922 (inactive),-1.9 (inactive),0.537,0.482 (inactive),0.523 (inactive),-0.757,-1.27,0.234,-0.796,-1.05,-0.995,-0.738,-0.318 (inactive),-0.245,-0.28,0.389 (inactive)
COC(=O)c1ccc([C@H](NC(=O)c2ccccc2)[C@]2(C)C[C@H]2C2CCCCC2)cc1,-2.26 (inactive),0.718,8.84 (active),1.56 (inactive),-0.281 (inactive),0.692 (inactive),0.0094,0.0662 (inactive),-0.602 (inactive),1.22,-0.844,-1.92,-0.949,-0.831,-0.733,-1.15,-1.16 (inactive),0.624,-1.33,0.768 (inactive)
O=C1N(Cc2ccccc2)c2ccccc2[C@H]2OC(c3ccc(OCCCO)cc3)=N[C@@]12Cc1ccccc1,-0.456 (inactive),0.31,28.7 (active),25.3 (active),3.25 (inactive),2.26 (inactive),0.381,-1.32 (inactive),-0.641 (inactive),-1.68,-1.22,1.93,-1.78,-2.75,-4.59,-0.67,1.56 (inactive),-1.26,-1.66,-2.1 (inactive)
CCCCCN1CC=CC23O[C@@H]4C=CCOC(=O)[C@@H]4[C@H]2C(=O)N(CCCCCO)[C@@H]3C1=O (stereo not given in full),1.73 (inactive),-0.0766,1.47 (inactive),0.702 (inactive),1.45 (inactive),0.601 (inactive),0.461,1.35 (inactive),0.575 (inactive),1.94,-0.438,-0.28,-1.03,1.27,-1.6,-0.012,0.211 (inactive),0.85,0.876,-0.0947 (inactive)
[N-]=[N+]=NCc1ccccc1C[C@]1(C(=O)O)COC(c2ccc(OCCCO)cc2)=N1,0.0626 (inactive),0.118,5.11 (inactive),0.179 (inactive),1.56 (inactive),-0.315 (inactive),0.49,0.0988 (inactive),1.27 (inactive),0.641,0.608,-0.379,0.383,-0.175,0.345,-0.578,-0.634 (inactive),-0.285,-0.261,0.0946 (inactive)
